# According to the supplement of paper PMC9262897, “Low-cost anti-mycobacterial drug discovery using engineered E. coli” (Nature Communications, 2022):
# Counter-ions that a name gives are not always drawn. ± gives the standard deviation of the averaged measurements.
# Tests used:
# Experiment in all cases: growth (OD600 after 10 h); higher = more growth (less inhibition)
# [1] = system: E. coli TESEC Alr+ wild-type control; settings: compound 0.1 mM; raw OD600 reference: median of DMSO wells 0.241, cell-free background 0.041
# Experimental: (§1)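 TESEC Mtb Alr E. coli, or the Alr+ wild-type control, in 384-well plates with Prestwick library compounds at 0.1 mM and 1% DMSO, across arabinose induction levels of 1E3 to 1E7 nM. Growth is read as OD600 after 10 h at 37 °C in triplicate biological replicates.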
# E. coli TESEC Mtb Alr [2] = settings: compound 0.1 mM
# Experimental: as §1
# E. coli TESEC Mtb Asd = settings: compound 0.1 mM
# Experimental: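 TESEC E. coli strains in which the native enzyme is deleted and replaced by arabinose-inducible Mtb Asd, DapB, CysH or TrpD, each grown in its selective medium. Strains were screened against the Prestwick library at 0.1 mM and 1% DMSO in 384-well format at low and high arabinose induction. Growth is read as OD600 after 10 h in triplicate.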
# [3] = system: E. coli TESEC Alr+ wild-type control; settings: compound 0.1 mM; raw OD600 reference: median of DMSO wells 0.49, cell-free background 0.052
# Experimental: (§2)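 TESEC Mtb Alr E. coli (ΔaraC ΔtolC ΔentC Δalr ΔdadX, arabinose-inducible Mtb Alr) or the Alr+ wild-type control strain, grown in defined M9-fructose medium without D-alanine in 96-well plates with Prestwick library compounds at 0.1 mM and 1% DMSO. Low Alr induction is 0.1 µM arabinose and high induction is 10 mM arabinose.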
# E. coli TESEC Mtb Alr [4] = settings: compound 0.1 mM; remark: listed apart in the source
# Experimental: as §2
# [5] = arabinose 1000 nM, raw OD600 reference: median of DMSO wells 0.294, cell-free background 0.041
# [6] = arabinose 10000 nM, raw OD600 reference: median of DMSO wells 0.264, cell-free background 0.041
# [7] = arabinose 100000 nM, raw OD600 reference: median of DMSO wells 0.201, cell-free background 0.041
# [8] = arabinose 1000000 nM, raw OD600 reference: median of DMSO wells 0.193, cell-free background 0.041
# [9] = arabinose 10000000 nM, raw OD600 reference: median of DMSO wells 0.146, cell-free background 0.041
# [10] = arabinose induction (level): High, raw OD600 reference: median of DMSO wells 0.331, cell-free background 0.041
# [11] = arabinose induction (level): Low, raw OD600 reference: median of DMSO wells 0.417, cell-free background 0.041
# [12] = arabinose 100 nM, raw OD600 reference: median of DMSO wells 0.413, cell-free background 0.052
# [13] = arabinose 10000000 nM, raw OD600 reference: median of DMSO wells […], cell-free background 0.052
Compound,growth [1],growth (E. coli TESEC Mtb Alr [2]; [5]),growth (E. coli TESEC Mtb Alr [2]; [6]),growth (E. coli TESEC Mtb Alr [2]; [7]),growth (E. coli TESEC Mtb Alr [2]; [8]),growth (E. coli TESEC Mtb Alr [2]; [9]),growth (E. coli TESEC Mtb Asd; [10]),growth (E. coli TESEC Mtb Asd; [11]),growth [3],growth (E. coli TESEC Mtb Alr [4]; [12]),growth (E. coli TESEC Mtb Alr [4]; [13])
CCCCNc1ccc(C(=O)OCCOCCOCCOCCOCCOCCOCCOCCOCCOC)cc1 [Benzonatate],0.241 ± 0.0078,0.279 ± 0.0063,0.252 ± 0.011,0.217 ± 0.0091,0.148 ± 0.006,0.157 ± 0.0052,0.245 ± 0.012,0.405 ± 0.0093,0.444 ± 0.033,0.407 ± 0.012,0.264 ± 0.12
C[C@H]1O[C@H](O[C@H]2[C@H](O)[C@@H](O)[C@@H](O[C@@H]([C@H](O)[C@@H](O)C=O)[C@H](O)CO)O[C@@H]2CO)[C@H](O)[C@@H](O)[C@@H]1N[C@H]1C=C(CO)[C@@H](O)[C@H](O)[C@H]1O [Acarbose],0.261 ± 0.0036,0.313 ± 0.0078,0.25 ± 0.005,0.244 ± 0.0037,0.182 ± 0.0045,0.145 ± 0.013,0.322 ± 0.026,0.476 ± 0.036,0.458 ± 0.0055,0.396 ± 0.013,0.3792 ± 0.0032
CC(C)(C)NC(=O)[C@@H]1C[C@@H]2CCCC[C@@H]2CN1C[C@@H](O)[C@H](Cc1ccccc1)NC(=O)[C@H](CC(N)=O)NC(=O)c1ccc2ccccc2n1 [Saquinavir mesylate],0.072 ± 0.012,0.0535 ± 0.0019,0.0491 ± 0.0035,0.0468 ± 0.0011,0.051 ± 0.0027,0.0524 ± 0.0032,0.0544 ± 0.0037,0.0524 ± 0.001,0.0807 ± 0.0042,0.273 ± 0.11,0.0539 ± 0.0034
Cn1c([N+](=O)[O-])cnc1COC(N)=O [Ronidazole],0.226 ± 0.0055,0.296 ± 0.007,0.27 ± 0.0076,0.161 ± 0.0087,0.149 ± 0.0036,0.164 ± 0.0025,0.241 ± 0.036,0.338 ± 0.016,0.458 ± 0.0079,0.4333 ± 0.0022,0.285 ± 0.011
O=C(Nc1ccc([N+](=O)[O-])cc1Cl)c1cc(Cl)ccc1O [Niclosamide],0.0431 ± 0.00067,0.0406 ± 0.001,0.0492 ± 0.0021,0.0408 ± 0.0001,0.03973 ± 0.00035,0.0404 ± 0.00042,0.0715 ± 0.017,0.225 ± 0.037,0.053 ± 0.003,0.0618 ± 0.0064,0.0616 ± 0.00076
CCN(CC)Cc1cc(Nc2ccnc3cc(Cl)ccc23)ccc1O [Amodiaquin dihydrochloride dihydrate],0.16 ± 0.0068,0.229 ± 0.0059,0.269 ± 0.003,0.181 ± 0.0097,0.102 ± 0.0085,0.203 ± 0.0054,0.179 ± 0.011,0.387 ± 0.051,0.527 ± 0.047,0.4131 ± 0.00099,0.322 ± 0.0054
CCC(=O)O[C@]1(C(=O)SCF)[C@H](C)C[C@H]2[C@@H]3C[C@H](F)C4=CC(=O)C=C[C@]4(C)[C@@]3(F)[C@@H](O)C[C@@]21C [Fluticasone propionate],0.233 ± 0.0036,0.29 ± 0.013,0.274 ± 0.021,0.21 ± 0.012,0.201 ± 0.013,0.149 ± 0.0044,0.258 ± 0.058,0.36 ± 0.046,0.576 ± 0.026,0.453 ± 0.01,0.381 ± 0.034
CCCCc1oc2ccccc2c1C(=O)c1cc(I)c(OCCN(CC)CC)c(I)c1 [Amiodarone hydrochloride],0.263 ± 0.01,0.325 ± 0.0083,0.324 ± 0.0065,0.193 ± 0.0069,0.177 ± 0.0065,0.153 ± 0.0059,0.284 ± 0.017,0.338 ± 0.033,0.58 ± 0.025,0.424 ± 0.057,0.316 ± 0.044
CCc1cc(C(N)=S)ccn1 [Ethionamide],0.243 ± 0.0035,0.294 ± 0.0077,0.262 ± 0.005,0.236 ± 0.036,0.184 ± 0.0033,0.144 ± 0.0028,0.299 ± 0.05,0.324 ± 0.1,0.583 ± 0.11,0.406 ± 0.0087,0.334 ± 0.02
CS(=O)(=O)c1ccc([C@@H](O)[C@@H](CO)NC(=O)C(Cl)Cl)cc1 [Thiamphenicol],0.0517 ± 0.0013,0.0511 ± 0.0029,0.0394 ± 0.00036,0.0517 ± 0.0013,0.0395 ± 0.0001,0.055 ± 0.0011,0.0715 ± 0.0096,0.0618 ± 0.0034,0.206 ± 0.015,0.301 ± 0.012,0.086 ± 0.0081
CC(=O)OC[C@H]1O[C@@H]([S-])[C@H](OC(C)=O)[C@@H](OC(C)=O)[C@@H]1OC(C)=O.CCP(CC)CC.[Au+] [Auranofin],0.0481 ± 0.0033,0.04847 ± 0.00021,0.0451 ± 0.00026,0.0634 ± 0.012,0.0436 ± 0.00056,0.0467 ± 0.00053,0.0525 ± 0.0026,0.0514 ± 0.0016,0.059 ± 0.00026,0.0775 ± 0.008,0.056 ± 0.00069
CNC1(C)C2CCC(C2)C1(C)C (configuration not stated) [Mecamylamine hydrochloride],0.242 ± 0.006,0.307 ± 0.0084,0.293 ± 0.0071,0.214 ± 0.034,0.185 ± 0.016,0.156 ± 0.0054,0.266 ± 0.078,0.304 ± 0.093,0.462 ± 0.03,0.433 ± 0.0029,0.312 ± 0.02
Cc1ccc(-c2ncc(Cl)cc2-c2ccc(S(C)(=O)=O)cc2)cn1 [Etoricoxib],0.17 ± 0.0023,0.241 ± 0.006,0.213 ± 0.0045,0.184 ± 0.014,0.15 ± 0.0079,0.161 ± 0.0033,0.266 ± 0.076,0.241 ± 0.0033,0.388 ± 0.0074,0.414 ± 0.0091,0.281 ± 0.018
C[C@H](CCC(=O)O)[C@H]1CC[C@H]2[C@@H]3[C@H](O)C[C@@H]4C[C@H](O)CC[C@]4(C)[C@H]3CC[C@]12C [Chenodiol],0.247 ± 0.0086,0.263 ± 0.0097,0.221 ± 0.0073,0.278 ± 0.021,0.146 ± 0.0057,0.143 ± 0.0086,0.216 ± 0.071,0.289 ± 0.049,0.439 ± 0.059,0.392 ± 0.0058,0.209 ± 0.02
C[n+]1ccccc1/C=N/O [Pralidoxime chloride],0.253 ± 0.0089,0.318 ± 0.018,0.256 ± 0.013,0.202 ± 0.015,0.177 ± 0.0021,0.156 ± 0.007,0.476 ± 0.013,0.455 ± 0.046,0.605 ± 0.018,0.407 ± 0.018,0.323 ± 0.015
C/C=C(/C(=C/C)c1ccc(O)cc1)c1ccc(O)cc1 [Dienestrol],0.0526 ± 0.0075,0.0496 ± 0.0047,0.0394 ± 0.0002,0.0419 ± 0.0015,0.0393 ± 0.0001,0.0759 ± 0.031,0.0492 ± 0.0033,0.0498 ± 0.0031,0.139 ± 0.14,0.0576 ± 0.014,0.05137 ± 0.00032
Nc1nc(=S)c2ncn([C@@H]3O[C@H](CO)[C@@H](O)[C@H]3O)c2[nH]1 [Thioguanosine],0.0575 ± 0.0014,0.0503 ± 0.0022,0.0465 ± 0.00055,0.0493 ± 0.00055,0.0474 ± 0.00055,0.05337 ± 0.00021,0.209 ± 0.0071,0.127 ± 0.014,0.349 ± 0.02,0.225 ± 0.028,0.0964 ± 0.0089
